# High-throughput results from PubChem BioAssay.
# HT1080-NT tox – kills 2HG-producing HT-1080-NT fibrosarcoma cells | HT-1080-NT fibrosarcoma viability, CellTiter-Glo ATP luminescence, 48 h | Potency, µM (series often up to 46.1 µM), for the others: top-dose activity, negative = less viability, actives largely listed as cytotoxic | 1.6% of 360,000 active | AID 686970;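 further: NT is the 2HG producing partner of a matched IDH1 knockdown line; 0% = DMSO-treated cells and -100% = media-only wells without cells; nearly all actives have a fitted effect of over 55% in size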
#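 750 cells/well, RPMI + 5% FBS; 2 h settle, compound pin-transfer, 48 h at 37 degrees C. CellTiter-Glo 10 min RT, luminescence. Normalized to DMSO and media-only wells.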
# SW480 rereplic – induces DNA re-replication in SW480 colon adenocarcinoma cells | SW480 DNA re-replication, Hoechst DNA content imaging, 48 h | Potency, µM (highest dose often 46.1 µM), inactives show top-dose re-replication activation, hits mostly activators | 1.8% of 340,000 active; further: % of control where 0% means no effect; nearly all actives have a fitted effect of over 55% in size
#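 250 cells/well; 23 nL cpd via pin tool; 48 hr, 37 C, 5% CO2; Hoechst 40 min; imager read of total nuclear intensity, ex 405/em 500-530 nm.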
# HT1080 IDH1KD tx – kills HT-1080 cells with IDH1 knockdown | HT-1080 IDH1 knockdown viability, ATP luminescence, 48 h | Potency, µM (doses to about 46.1 µM), for the others: at the top dose activity, negative = toxicity, actives largely listed as cytotoxic | 2% of 360,000 active | AID 686971;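 further: 0% = DMSO wells and -100% = cell-free medium wells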
#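 Luminescent ATP read-out (CellTiter-Glo, 10 min at room temperature) after 48 h compound exposure at 37 °C gave viability of IDH1-knockdown HT-1080 cells. Activity was normalised to DMSO and cell-free wells, then fitted as concentration-response curves.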
# MCF10A rereplic – inducers of DNA re-replication in MCF 10A breast cells | MCF 10A DNA re-replication, Hoechst nuclear intensity, 48 h | Potency, µM (titrated, usually from 46.1 µM), without a hit: top-dose activity, positive = re-replication, actives largely listed as activators | 2.9% of 350,000 active | AID 624296; further: % of control where 0% means no effect; nearly all actives have a fitted effect of over 50% in size
# KB-V1 cytotox – kills drug-selected multidrug resistant KB-V1 cells; KB-V1 MDR cells viability, CellTiter-Glo, 72 h; Potency, µM (doses to about 46.1 µM), hits mostly cytotoxic; 3.4% of 400,000 active; AID 1347076; further: on the % scale 0 is the no-effect control and ±100 the full control effect; nearly all actives have a fitted effect of over 60% in size
#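 Readout: CellTiter-Glo luminescence, 10 min after addition. Cells: KB-V1 MDR subline, 72 h at 37 degrees C with compound. Analysis: corrected, normalized data fitted to concentration-effect curves.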
# KB-3-1 tox – kills parental KB-3-1 adenocarcinoma cells | KB-3-1 viability, CellTiter-Glo ATP luminescence, 72 h | Potency, µM (series often up to 46.1 µM), usual class: cytotoxic | 1.4% of 400,000 active | AID 1347075; further: on the % scale 0 is the no-effect control and ±100 the full control effect; nearly all actives have a fitted effect of over 60% in size
#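 KB-3-1 parental drug-naive adenocarcinoma cells in DMEM/10% FBS, incubated 72 h at 37 C with pin-transferred compounds across a concentration series. Viability by CellTiter-Glo luminescence; concentration-response curves fitted after normalization.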
# An asterisk follows results filed as active; i = inactive; ? = inconclusive; nt = not tested or not shown. The list is not random: actives were taken first. Their share in the collection is about 7.9%. The call rests on the fitted dose curve; in most records, active means well fitted curve in the direction sought with a large enough effect; inconclusive means small, poorly fitted or top-dose-only effect, or another doubt; inactive means no such curve, though single readings can be large; an effect the other way counts as inactive or inconclusive. Potency means the concentration at half of the fitted maximal effect.
SMILES,HT1080-NT tox,SW480 rereplic,HT1080 IDH1KD tx,MCF10A rereplic,KB-V1 cytotox,KB-3-1 tox
COc1ccc(-c2cn3nc(N4CCCC(C(=O)Nc5ccccc5F)C4)sc3n2)cc1 (stereo not given),nt,nt,nt,nt,i,i
O=C(Nc1ccc(Cl)c(Cl)c1)Nc1ccccc1O,4%,-4%,4%,7%,?,i
CC(C)(C)n1cnc2cc(NCc3cccs3)ccc21,2%,-2%,3%,2%,?,i
CCn1c(SCC(=O)c2[nH]c(C)c(C(C)=O)c2C)nnc1-c1cccs1,-2%,-1%,-10%,1%,2.6µM*,?
C[C@H](CO)N1C[C@H](C)[C@@H](CN(C)Cc2ccccc2)Oc2c(NC(=O)Cc3ccccc3)cccc2C1=O,?,-5%,?,?,?,23µM*
CN(C)c1ccc(C=c2c3ccccc3n3c2cc(-c2ccccc2)[n+]3C)cc1,?,?,21µM*,-9%,16µM*,?
CCOc1ccc(NS(=O)(=O)c2cc(OC)ccc2OC)cc1,-2%,0%,?,-4%,?,i
O=C1c2ccccc2C(=O)c2c(NCc3cccnc3)cccc21,20%,2%,16%,12%,8.2µM*,i
Cc1cccc(C(=O)N2CCc3cc(CNC(=O)c4ccco4)ccc32)c1,nt,nt,nt,nt,i,?
Cc1cccc(NC(=O)CN2CCN(CC(=O)Nc3cccc(C)c3)CC2)c1,-2%,1%,14%,21µM*,?,i
O=[S+]1([O-])N=C(Oc2cccnc2)c2ccccc21,nt,nt,nt,nt,i,i
Cc1ccc(-c2nc(C(=O)NCc3ccc(Cl)cc3)c3n2CCCCC3)cc1,nt,nt,nt,nt,13µM*,?
Cc1cc(CN2CCN(CC(=O)Nc3cc(C(F)(F)F)ccc3-n3cncn3)CC2)no1,0%,-10%,-2%,-3%,23µM*,i
Cc1c(CC(=O)N2CCCCC2)c(=O)oc2cc(O)ccc12,nt,nt,nt,nt,i,i
COc1cc(OC)c(NC(=O)c2cn(C)c(=O)c3cc(OC)c(OC)cc23)cc1Cl,nt,nt,nt,nt,i,i
COc1ccc(NC(=O)Cn2c(=O)oc3cc(S(=O)(=O)N4CCCCC4C)ccc32)cc1 (stereo not given),nt,nt,nt,nt,i,i
CCCCOc1ccccc1Cn1c(=O)sc2ccccc21,nt,nt,nt,nt,i,i
CCOc1ccccc1/C=N/NC(=O)c1c(C)nc2ccc(Br)cn12,0%,-1%,-6%,-7%,i,i
Cc1nn(CCC(=O)NNC(=S)NCC(C)C)c(C)c1Br,1.1µM*,3.7µM*,1.3µM*,-4%,i,i
CCCCSc1nnc2n(-c3ccc(OC)cc3)c(=O)c3c4c(sc3n12)COC(C(C)C)C4 (stereo not given),nt,nt,nt,nt,i,i
COc1ccc(NC(=O)C2Cc3c(-c4cccc(NC(C)=O)c4)ccnc3O2)cc1 (stereo not given),?,nt,?,nt,?,4.1µM*
Cc1cc(-n2c(SCC(=O)NCCC3=CCCCC3)nc3n[nH]c(C)c3c2=N)ccc1Cl,18µM*,26%,?,21µM*,i,i
CNC[C@@H](CC1CCCCC1)NC[C@H](CC(C)C)NCCc1cccc(C(F)(F)F)c1,23µM*,?,?,7.3µM*,?,?
O=C(NCC(c1ccc2c(c1)OCO2)N1CCN(c2ccccc2)CC1)c1ccccc1 (stereo not given),nt,nt,nt,nt,i,i
CCOC(=O)C1=C(C)NC(C)=C(C(=O)OCC)C1c1cccs1,-12%,-2%,-13%,-3%,?,i
